These results are taken from PubChem BioAssay (NCATS).

In assay [1] the target is Lysosomal acid glucosylceramidase (Homo sapiens) (UniProt P04062). Briefly: Glucocerebrosidase-p2 (AID 348; in the data active means potency below about 10 µM; further: potency means the concentration at half of the fitted maximal effect). To be noted: purified GBA, blue fluorogenic substrate, 40 min. In short, it runs like this:
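Normal human glucocerebrosidase (0.2 nM) with blue fluorogenic substrate (80 uM final) in citrate/phosphate pH 5.9 with 10mM sodium taurocholate, 0.01% tween-20; 40 min RT, NaOH/glycine stop; fluorescence Ex 365/Em 440; AC50 from a titration from 0.6 nM upwards.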

Assay [2] in a line: AP1 Signaling Pathway (AID 357). Further: on the % scale 0 is the no-effect control and ±100 the full control effect. The conditions noted are these: ME-180 AP-1-bla reporter, EGF-induced, beta-lactamase ratio, 5 h; at 7.69 µM (top of the series) unless noted. An outline of the steps: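 Read-out was the 460nm/530nm emission ratio (excitation 405nm) after CCF4 loading for 2.5 hours at room temperature. Cells carried an AP-1-driven beta-lactamase reporter, were stimulated with EC50 EGF plus compound for 5 hours, and AC50 values came from titrations.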

The nature of assay [3]: NFAT Signaling Pathway (AID 444).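 Further: carbachol stimulus at about its EC50 of 1 µM final; on the % scale 0 is the no-effect control and ±100 the full control effect.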 The conditions noted are these: Jurkat NFAT-bla M1, carbachol, beta-lactamase ratio, 5 h; at 7.69 µM (top of the series) unless noted. An outline of the steps:
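Jurkat cells with NFAT-driven β-lactamase reporter and co-expressed M1 receptor, stimulated with carbachol (final 1 uM, ~EC50), compound titration, 5 h at 37 °C. CCF4 loaded 1 h at RT; 460/530 nm ratio gave %activity and AC50.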

The nature of assay [4]: Stat Signaling Pathway (AID 446).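 Further: ME-180 cervical cancer cells given 40 pM IL-6 alongside compound; SIE-controlled beta-lactamase reporter measured as 460/530 nm FRET emission ratio; on the % scale 0 is the no-effect control and ±100 the full control effect.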 The conditions noted are these: ME-180 SIE beta-lactamase reporter, IL-6 stimulated, 5 h; at 7.69 µM (top of the series) unless noted. In short, it runs like this:
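FRET read-out (405 nm excitation, 460/530 nm emission) of a beta-lactamase reporter under a STAT-inducible element in ME-180 cervical carcinoma cells. Cells with compound receive 40 pM IL-6 for 5 h. Values are normalised to AC90 stimulation and AC90 JAK-inhibitor controls.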

Assay [5] addresses Glucocorticoid receptor (Homo sapiens) (UniProt P04150). Briefly: GR-GFP Redistribution (AID 450;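 active means compounds whose dose series gives a full or clear partial fitted curve of increased nuclear translocation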; further: potency means the concentration at half of the fitted maximal effect). The conditions noted are these: U2OS GR-GFP nuclear translocation, laser cytometry, 2 h.
The target is the same in assay [6]. Briefly: GR-EFC Redistribution (AID 451; calls by dose curve; further: potency means the concentration at half of the fitted maximal effect). The conditions noted are these: CHO-K1 GR-EFC translocation, beta-gal luminescence, 2 h. An outline of the steps:
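CHO-K1 cells expressing nuclear EA and GR-ED fragments of b-gal; compounds titrated up to 46 uM final, 2 h at 37 C. GR nuclear translocation read as complemented b-gal luminescence after 1 h RT detection.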

Assay [7] deals with Mitogen-activated protein kinase 10 (Mus musculus) (UniProt Q61831). Briefly: JNK3 AlphaScreen Assay (AID 530).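 Further: kinase came from lysate of stimulated human HepG2 cells; signal reports phosphorylation of biotinylated GST-cJun 1-79 at Ser73 with 10 µM ATP; on the % scale 0 is the no-effect control and ±100 the full control effect.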 The conditions noted are these: JNK3 lysate, c-Jun phosphorylation; series mostly up to 11.4 µM. In short, it runs like this: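 HepG2 lysate (IL-1b/TNFa pre-activated) + biotin-GST-cJun 1-79 + anti-pSer73 cJun; cpd titration, 15 min RT; ATP 10 uM start; Tris pH 7.6, MgCl2, DTT, vanadate; beads in EDTA buffer; AlphaScreen.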

Assay [8] has as its target 3',5'-cyclic-AMP phosphodiesterase 4B (Homo sapiens) (UniProt Q07343). Briefly: qHTS Assay for Inhibitors of PDE-IV (AID 607; active means well fitted activation curve with a large enough effect in the main read-out, with a control signal flat, not every such curve was filed as active; further: % of control where 0% means no effect). To be noted: HEK293 ACTOne CNG channel cells, membrane potential fluorescence; series mostly up to 22.9 µM. In short, it runs like this:
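Cell-based read-out of cAMP via a modified cyclic nucleotide-gated channel and membrane potential dye (535/590 nm) in HEK293 cells expressing PDE4 endogenously. Compounds tested up to 22.9 uM final; 100 uM RO 20-1724 reference.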

Assay [9] in a line: qHTS Assay for Identification of Small Molecule Agonists for Hypoxia Response Element Signaling Pathway (AID 914; active means well fitted activation curve with a large enough effect in the signal ratio, with a control signal flat, not every such curve was filed as active; the % refers to the signal ratio; further: % of control where 0% means no effect). The conditions noted are these: ME-180 (cervical carcinoma) HRE-bla reporter, beta-lactamase ratio, CoCl2, 17 h; activation: active compounds read high. An outline of the steps:
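In Opti-MEM containing 0.5% dialyzed FBS and 10 mM HEPES, ME-180 HRE-bla cells received a compound titration and EC50 CoCl2. They were incubated 17 hours, then CCF4-loaded 2.5 hours at room temperature before ratio reading.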

Assay [10] addresses Cytochrome P450 2C9 (Homo sapiens) (UniProt P11712). Briefly: qHTS Assay for Inhibitors and Substrates of Cytochrome P450 2C9 (AID 883; active means well fitted inhibition curve with a large enough effect; further: on the % scale 0 is the no-effect control and ±100 the full control effect; nearly all actives have a fitted effect of over 60% in size). To be noted: recombinant CYP2C9, luciferin-H luminescence, 60 min; series mostly up to 11.4 µM. An outline of the steps: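 Human CYP2C9 (10nM) with Luciferin-H at 100uM (its KM) in 25mM KPO4; compound preincubated 10 min at 37C, then NADPH regeneration for 60 min at 37C. Luciferin read by luminescence after detection reagent; normalized to 57uM sulphaphenazole as full inhibition.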

Assay [11] addresses Cytochrome P450 3A4 (Homo sapiens) (UniProt P08684). Briefly: qHTS Assay for Inhibitors and Substrates of Cytochrome P450 3A4 (AID 884; active means well fitted inhibition curve with a large enough effect; further: on the % scale 0 is the no-effect control and ±100 the full control effect; nearly all actives have a fitted effect of over 50% in size). To be noted: recombinant CYP3A4, Luciferin-PPXE luminescence; series mostly up to 57.1 µM. An outline of the steps: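 Luminescent readout of luciferin produced by CYP3A4 (20 nM) dealkylation of Luciferin-PPXE, 25 uM (its KM). NADPH-driven reaction ran 60 min at RT after 10 min compound preincubation; data scaled to 57 uM ketoconazole as 100% inhibition.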

Assay [12] has as its target Cytochrome P450 2D6 (Homo sapiens) (UniProt P10635). Nature of the assay: qHTS Assay for Inhibitors and Substrates of Cytochrome P450 2D6 (AID 891; active means well fitted inhibition curve with a large enough effect;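 further: luciferin methyl ether substrate demethylated by CYP2D6 with NADPH regeneration; on the % scale 0 is the no-effect control and ±100 the full control effect; nearly all actives have a fitted effect of over 60% in size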). The conditions noted are these: recombinant CYP2D6, luciferin-ME EGE luminescence; series mostly up to 11.4 µM. An outline of the steps: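 Luminescent read-out of luciferin formed by 5 nM human CYP2D6 demethylating 30 uM Luciferin-ME EGE (Km level) over 60 min at room temperature after NADPH regeneration addition. Data normalized to full inhibition by 1.43 uM quinidine.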

The target in assay [13] is Cytochrome P450 2C19 (Homo sapiens) (UniProt P33261). Briefly: qHTS Assay for Inhibitors and Substrates of Cytochrome P450 2C19 (AID 899; active means well fitted inhibition curve with a large enough effect; further: on the % scale 0 is the no-effect control and ±100 the full control effect; nearly all actives have a fitted effect of over 60% in size). To be noted: recombinant CYP2C19, luciferin-H EGE luminescence; series mostly up to 11.4 µM. An outline of the steps: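 5 nM human CYP2C19 with 10uM Luciferin-H EGE (at KM) in 50mM KPO4, compound preincubated 10 min at 37C, then NADPH regeneration for 60 min at 37C. Luciferin read by luminescence after detection reagent; normalized to 57uM ketoconazole as full inhibition.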
Sequence of Cytochrome P450 2C19 (Homo sapiens) (P33261 whole entry, looked up): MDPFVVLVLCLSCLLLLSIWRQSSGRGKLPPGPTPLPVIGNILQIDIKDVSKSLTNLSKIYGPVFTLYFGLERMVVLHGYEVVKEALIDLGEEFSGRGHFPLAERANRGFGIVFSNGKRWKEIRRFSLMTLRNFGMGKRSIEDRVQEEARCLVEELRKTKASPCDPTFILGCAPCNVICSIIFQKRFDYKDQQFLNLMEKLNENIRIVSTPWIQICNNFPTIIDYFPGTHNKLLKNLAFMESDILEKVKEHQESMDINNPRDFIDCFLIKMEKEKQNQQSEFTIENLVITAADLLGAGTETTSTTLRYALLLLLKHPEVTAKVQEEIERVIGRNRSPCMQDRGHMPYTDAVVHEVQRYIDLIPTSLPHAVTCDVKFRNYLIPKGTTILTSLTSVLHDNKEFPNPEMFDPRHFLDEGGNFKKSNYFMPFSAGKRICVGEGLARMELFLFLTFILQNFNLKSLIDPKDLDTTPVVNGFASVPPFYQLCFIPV

SMILES strings stand for the structures. Values without a mark were called inactive. Inconclusive results are not listed. The source made the active and inactive calls. Unless noted, the call rests on the fitted dose curve; in most records, active means well fitted curve in either direction with a large enough effect (not every such curve was filed as active); inconclusive means small, poorly fitted or top-dose-only effect, or another doubt; inactive means flat fitted curve, though single readings scatter.

Sequence of Lysosomal acid glucosylceramidase (Homo sapiens) (P04062 whole entry, looked up): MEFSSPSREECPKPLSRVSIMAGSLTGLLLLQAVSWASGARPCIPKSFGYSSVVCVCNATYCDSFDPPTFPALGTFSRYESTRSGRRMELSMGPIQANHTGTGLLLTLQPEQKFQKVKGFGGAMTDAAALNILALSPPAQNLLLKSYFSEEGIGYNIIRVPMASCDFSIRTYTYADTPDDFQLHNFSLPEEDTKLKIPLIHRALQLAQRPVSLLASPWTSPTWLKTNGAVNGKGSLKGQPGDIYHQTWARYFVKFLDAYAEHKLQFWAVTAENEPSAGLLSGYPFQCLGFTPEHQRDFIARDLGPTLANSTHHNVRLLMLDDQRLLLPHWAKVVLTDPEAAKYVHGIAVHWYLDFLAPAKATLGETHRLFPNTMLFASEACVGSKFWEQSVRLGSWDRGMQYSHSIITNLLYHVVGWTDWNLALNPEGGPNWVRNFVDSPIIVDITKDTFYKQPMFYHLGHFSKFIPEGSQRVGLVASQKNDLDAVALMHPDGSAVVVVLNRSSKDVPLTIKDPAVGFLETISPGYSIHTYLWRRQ
Sequence of Glucocorticoid receptor (Homo sapiens) (P04150 whole entry, looked up): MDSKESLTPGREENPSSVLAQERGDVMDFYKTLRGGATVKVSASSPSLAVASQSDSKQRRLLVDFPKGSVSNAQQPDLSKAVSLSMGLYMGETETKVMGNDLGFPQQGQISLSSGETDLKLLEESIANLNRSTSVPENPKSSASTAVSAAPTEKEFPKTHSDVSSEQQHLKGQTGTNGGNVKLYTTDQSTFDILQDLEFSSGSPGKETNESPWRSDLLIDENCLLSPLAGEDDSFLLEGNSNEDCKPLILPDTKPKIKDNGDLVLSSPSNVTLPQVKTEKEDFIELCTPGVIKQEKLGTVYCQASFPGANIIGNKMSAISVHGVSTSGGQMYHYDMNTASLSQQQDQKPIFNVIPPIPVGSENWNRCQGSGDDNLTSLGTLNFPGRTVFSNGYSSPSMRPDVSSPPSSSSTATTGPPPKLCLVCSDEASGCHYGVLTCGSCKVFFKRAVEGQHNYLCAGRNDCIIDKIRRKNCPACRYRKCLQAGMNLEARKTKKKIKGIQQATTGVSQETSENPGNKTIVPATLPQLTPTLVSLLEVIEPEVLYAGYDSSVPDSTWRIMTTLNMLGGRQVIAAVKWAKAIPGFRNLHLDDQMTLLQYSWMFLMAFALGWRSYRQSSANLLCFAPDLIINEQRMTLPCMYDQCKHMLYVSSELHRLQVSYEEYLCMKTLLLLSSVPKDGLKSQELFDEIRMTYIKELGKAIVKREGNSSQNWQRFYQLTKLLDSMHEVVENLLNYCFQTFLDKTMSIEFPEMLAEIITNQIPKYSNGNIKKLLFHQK
Sequence of 3',5'-cyclic-AMP phosphodiesterase 4B (Homo sapiens) (Q07343 whole entry, looked up): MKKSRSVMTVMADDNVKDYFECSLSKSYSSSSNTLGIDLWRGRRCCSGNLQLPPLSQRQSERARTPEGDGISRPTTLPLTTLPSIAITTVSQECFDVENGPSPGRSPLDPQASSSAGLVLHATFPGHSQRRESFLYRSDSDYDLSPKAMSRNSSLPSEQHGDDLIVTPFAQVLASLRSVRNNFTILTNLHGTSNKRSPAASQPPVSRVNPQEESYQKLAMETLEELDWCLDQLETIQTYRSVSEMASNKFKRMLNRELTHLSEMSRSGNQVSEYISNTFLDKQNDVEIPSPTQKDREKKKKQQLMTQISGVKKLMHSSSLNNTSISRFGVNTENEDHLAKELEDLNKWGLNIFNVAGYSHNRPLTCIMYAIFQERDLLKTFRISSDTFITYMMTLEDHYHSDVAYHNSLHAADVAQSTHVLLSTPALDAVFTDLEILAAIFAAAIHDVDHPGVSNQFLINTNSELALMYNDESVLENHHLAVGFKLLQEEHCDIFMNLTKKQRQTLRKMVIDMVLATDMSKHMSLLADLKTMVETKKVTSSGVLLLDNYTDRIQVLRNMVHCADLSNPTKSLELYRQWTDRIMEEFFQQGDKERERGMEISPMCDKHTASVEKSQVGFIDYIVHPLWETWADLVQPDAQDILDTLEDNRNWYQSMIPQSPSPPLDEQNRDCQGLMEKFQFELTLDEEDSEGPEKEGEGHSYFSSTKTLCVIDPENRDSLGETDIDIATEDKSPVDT
Sequence of Cytochrome P450 2C9 (Homo sapiens) (P11712 whole entry, looked up): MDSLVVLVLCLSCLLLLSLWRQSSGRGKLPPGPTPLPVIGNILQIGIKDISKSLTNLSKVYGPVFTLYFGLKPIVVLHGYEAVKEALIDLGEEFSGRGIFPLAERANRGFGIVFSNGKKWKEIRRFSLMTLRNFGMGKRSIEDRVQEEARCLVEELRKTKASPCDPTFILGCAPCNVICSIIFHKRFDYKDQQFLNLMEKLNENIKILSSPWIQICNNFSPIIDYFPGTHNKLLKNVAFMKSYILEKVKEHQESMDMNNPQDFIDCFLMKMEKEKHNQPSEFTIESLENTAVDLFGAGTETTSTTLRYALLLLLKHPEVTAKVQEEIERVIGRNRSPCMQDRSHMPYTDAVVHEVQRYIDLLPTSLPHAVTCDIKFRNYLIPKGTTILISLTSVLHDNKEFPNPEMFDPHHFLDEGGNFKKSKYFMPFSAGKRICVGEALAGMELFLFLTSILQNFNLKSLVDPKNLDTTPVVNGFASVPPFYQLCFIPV
Sequence of Cytochrome P450 2D6 (Homo sapiens) (P10635 whole entry, looked up): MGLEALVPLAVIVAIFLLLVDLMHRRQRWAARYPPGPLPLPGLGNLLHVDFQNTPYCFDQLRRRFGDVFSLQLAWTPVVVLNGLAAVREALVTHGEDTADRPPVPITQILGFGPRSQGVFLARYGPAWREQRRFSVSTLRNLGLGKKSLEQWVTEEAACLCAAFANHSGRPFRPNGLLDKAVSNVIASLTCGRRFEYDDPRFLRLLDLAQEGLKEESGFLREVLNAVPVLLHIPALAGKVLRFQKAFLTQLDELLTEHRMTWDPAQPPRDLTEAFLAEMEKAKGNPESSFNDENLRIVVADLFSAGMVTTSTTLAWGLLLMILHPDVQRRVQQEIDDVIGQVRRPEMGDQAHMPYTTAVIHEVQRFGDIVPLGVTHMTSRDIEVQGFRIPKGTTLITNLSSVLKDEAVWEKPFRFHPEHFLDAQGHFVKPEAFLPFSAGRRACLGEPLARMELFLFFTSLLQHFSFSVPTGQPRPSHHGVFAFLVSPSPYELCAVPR
Sequence of Cytochrome P450 3A4 (Homo sapiens) (P08684 whole entry, looked up): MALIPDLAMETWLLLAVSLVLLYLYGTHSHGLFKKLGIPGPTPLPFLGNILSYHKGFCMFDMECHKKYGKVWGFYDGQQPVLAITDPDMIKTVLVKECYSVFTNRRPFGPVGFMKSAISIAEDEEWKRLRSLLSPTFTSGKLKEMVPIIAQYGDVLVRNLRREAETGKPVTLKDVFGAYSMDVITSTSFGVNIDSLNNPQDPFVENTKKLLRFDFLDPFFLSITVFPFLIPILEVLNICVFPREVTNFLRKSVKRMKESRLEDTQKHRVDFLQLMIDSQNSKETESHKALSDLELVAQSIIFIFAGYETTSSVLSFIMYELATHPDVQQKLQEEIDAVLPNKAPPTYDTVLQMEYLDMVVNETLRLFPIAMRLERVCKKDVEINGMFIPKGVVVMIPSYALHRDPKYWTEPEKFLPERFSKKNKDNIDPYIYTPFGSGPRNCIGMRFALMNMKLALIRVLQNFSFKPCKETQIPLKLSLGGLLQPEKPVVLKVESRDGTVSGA

`O=C1Nc2ccccc2[C@]1(O)Cc1ccccn1`: the Potency in assay [1] was more than 11.4 µM; in [5], more than 46 µM; in assay [6], 0.26 µM (active). In addition, the activity change, negative = inhibition was 1.94% in [2] and 2.79% in assay [3]. In assay [4], the activity, negative = inhibition is 12.1%. The Potency result in assay [7] and in assay [8] was “inactive” throughout. In assay [9], the activation was -8.99%.

As for `c1ccc2nc(CC[C@@H]3CCCCN3)ccc2c1`, the results for the Potency in assay [1], in assay [5] and in assay [6] were more than 11.4 µM, more than 46 µM and more than 9.22 µM, respectively. The activity change, negative = inhibition in assay [2] was 7.07%; in assay [3] it was -3.97%. In addition, the activity, negative = inhibition in assay [4] was -5.39%. Moreover, the Potency entry in assay [7] and in assay [8] was “inactive” in each case. In addition, in [9], the activation was -14.2%.

`O=C(O)CC[C@@]1(c2ccccc2)NC(=O)NC1=O`: the Potency in [1] was more than 11.4 µM; in assay [5] it was more than 46 µM; in [6] it was more than 9.22 µM. The activity change, negative = inhibition in assay [2] is 3.07%; in assay [3], 8.48%. In assay [4], the activity, negative = inhibition was 2.02%. The Potency result in [7] and in assay [8] was “inactive” each time. In assay [9], the activation was -0.349%.

Turning to `O=C(O)c1ccc2c(c1C(=O)O)C(=O)OC2(c1ccc(O)cc1)c1ccc(O)cc1`, the figures for the Potency in assay [1], in assay [5] and in [6] were more than 11.4 µM, more than 46 µM and more than 9.22 µM, respectively. Also, the activity change, negative = inhibition in [2] is 2.33%; in assay [3] it was 0.0722%. For the same compound, the activity, negative = inhibition in assay [4] is 1.84%. The Potency result in assay [7] and in assay [8] was “inactive” each time. The activation in assay [9] was 9.96%.

Consider `OC[C@H](CCc1c[nH]c2ccccc12)c1c[nH]c2ccccc12`, for which the Potency is more than 11.4 µM in assay [1], more than 46 µM in assay [5] and more than 9.22 µM in assay [6]. In addition, the activity change, negative = inhibition is -11.6% in assay [2] and 29.4% in assay [3]. Also, in assay [4], the activity, negative = inhibition is -1.35%. Besides, the Potency result in assay [7] and in [8] was “inactive” throughout. Moreover, the activation in [9] was -29.3%.

Turning to `O=S(=O)(O)c1cc(S(=O)(=O)O)c2c(N=Nc3cccc4ccccc34)c(O)ccc2c1`, the Potency in [1] was more than 11.4 µM; in assay [5], more than 46 µM; in [6] it was more than 9.22 µM. The figures for the activity change, negative = inhibition in assay [2], in assay [3] and in assay [11] were 4.87%, 21.1% and -5.78% [at 11.4 µM], respectively. Also, the activity, negative = inhibition in assay [4] is 5.07%. For the same compound, the Potency result in [8], in [10], in assay [12] and in [13] was “inactive” each time.

Consider `O=C(O)C[C@H](Sc1ccccc1)c1ccccc1`, for which the results for the Potency in [1], in assay [5] and in assay [6] were more than 11.4 µM, more than 46 µM and more than 9.22 µM, respectively. For the same compound, the activity change, negative = inhibition in assay [2] was 7.59%; in assay [3], 8.06%. Further, the activity, negative = inhibition in assay [4] is -24.9%. For the same compound, the Potency result in assay [7] and in assay [8] was “inactive” in each case. Further, the activation in assay [9] was -1.84%.
